Reference: PubChem BioAssay (NCATS)
“And” between values parts separate entries of the source, which are not always exact repeats. Equal entries are not always repeated. Results filed as inconclusive are left out. The source made the active and inactive calls. Unless noted, the call rests on the fitted dose curve; in most records, active means well fitted curve in the direction sought with a large enough effect; inconclusive means small, poorly fitted or top-dose-only effect, or another doubt; inactive means no such curve, though single readings can be large; an effect the other way counts as inactive or inconclusive.

Columns and labels:
[1] = qHTS to identify inhibitors of the type 1 interferon - major histocompatibility complex class I in skeletal muscle: primary screen against the NCATS Mechanism Interrogation Plate v5.0 (MIPE) Libary (AID 1347411); further: nearly all actives have a fitted effect of over 65% in size; further: potency means the concentration at half of the fitted maximal effect;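 on activity change, negative = inhibition: plate controls were vehicle for no effect and reference inhibitor for full effect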
Outline: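 Luminescence from CRISPR HiBit-tagged endogenous HLA-B in human myoblasts reported MHC class I level after 24 h of IFN-beta (4 ng/ml) plus compound. Compounds ran as 11-point 1:3 series, top 46 uM final.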

[2] = Primary qHTS for inhibitors of nuclear receptor binding SET domain protein 2 (NSD2) in an isogenic RCH-ACV NSD2 p.E1099K mutant (9B) (AID 1645876); further: nearly all actives have a fitted effect of over 70% in size; further: potency means the concentration at half of the fitted maximal effect
[3] = Primary qHTS for inhibitors of nuclear receptor binding SET domain protein 2 (NSD2) in an RCH-ACV wild type WT cells (2C) (AID 1645877); further: nearly all actives have a fitted effect of over 70% in size; further: potency means the concentration at half of the fitted maximal effect
[4] = molecular target: Phospholipid hydroperoxide glutathione peroxidase GPX4 (Homo sapiens) (UniProt P36969); experiment: Primary qHTS Assay for Inhibitors of Recombinant Selenoprotein Glutathione Peroxidase 4 (GPX4) (AID 1845192); details: outcome: dose series up to 50 µM unless noted; further: nearly all actives have a fitted effect of over 65% in size; on activity change, negative = inhibition: on the % scale 0 is the no-effect control and ±100 the full control effect
Outline: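 qHTS, GR-coupled: GPX4 200 nM + cpd 30 min RT → GSH 1 mM, NADPH 0.5 mM, GR 100 nM → CHP 0.5 mM start; fluor 340/450 at t0 and t15 min; no-enzyme wells as control.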

[5] = qHTS drug screen for cell cycle checkpoint inhibitors in PARPi-resistant BRCA-mutant ovarian cancer cell lines. (AID 1963452; calls by dose curve; further: potency means the concentration at half of the fitted maximal effect); details: PEO1/OlaR viability, CellTiter-Glo luminescence, 96 h; for Z-AUC: stronger effect = lower value
Outline: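 PEO1, PEO4 and PEO1/OlaR ovarian cancer cells, 600 per well, exposed 96 h at 37C to a dilution series. Viability read by CellTiter-Glo luminescence, normalized to DMSO and empty wells; activity summarized as Z-AUC.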

[6] = qHTS assay to identify inhibitors of the type 1 interferon - major histocompatibility complex class I in skeletal muscle: Counter screen cell viability and HiBit confirmation (AID 1347412); details: iHSKM muscle cells + IFN-b, HiBiT or CellTiter-Glo, 24 h; for activity change, negative = inhibition: at 45.9 µM (top of the series); further: potency means the concentration at half of the fitted maximal effect; on activity change, negative = inhibition: on the % scale 0 is the no-effect control and ±100 the full control effect; on all read-outs here: nearly all actives have a fitted effect of over 60% in size
Outline: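 Human myoblast knock-in line, 4.0 ng/ml IFN-beta stimulation, 24 h compound treatment. Endpoints: HiBiT lytic luminescence (HLA-B level) and CellTiter Glo (ATP). Dosing 12 concentrations, 3-fold steps, 46 uM highest final.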

[7] = molecular target: Glutathione peroxidase 1 (Homo sapiens) (UniProt P07203); experiment: Primary qHTS Assay for Inhibitors of Recombinant Selenoprotein Glutathione Peroxidase 1 (GPX1) (AID 1845191); further: nearly all actives have a fitted effect of over 65% in size; further: potency means the concentration at half of the fitted maximal effect
Outline: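 GPX1 10 nM, GR 100 nM, GSH 1 mM, NADPH 0.5 mM, CHP 0.5 mM (final). 30-min cpd preincubation, RT. Ex340/Em450 read t=0, t=15 min.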

[8] = measured here: PEO1 parental Z-AUC

Glutathione peroxidase 1 (Homo sapiens), sequence (P07203 whole entry, looked up): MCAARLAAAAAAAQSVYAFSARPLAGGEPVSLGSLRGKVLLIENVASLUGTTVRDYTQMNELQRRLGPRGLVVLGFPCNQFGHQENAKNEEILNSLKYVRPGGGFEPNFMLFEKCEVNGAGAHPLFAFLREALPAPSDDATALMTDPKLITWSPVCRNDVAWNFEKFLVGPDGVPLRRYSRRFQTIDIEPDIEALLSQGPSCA
Phospholipid hydroperoxide glutathione peroxidase GPX4 (Homo sapiens), sequence (P36969 whole entry, looked up): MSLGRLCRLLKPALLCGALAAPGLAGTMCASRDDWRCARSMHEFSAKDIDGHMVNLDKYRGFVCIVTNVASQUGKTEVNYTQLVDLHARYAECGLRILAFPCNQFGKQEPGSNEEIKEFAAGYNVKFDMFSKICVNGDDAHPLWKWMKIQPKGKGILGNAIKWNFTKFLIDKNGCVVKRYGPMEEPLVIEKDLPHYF

Row | SMILES | Potency [1] | Potency [2] | Potency [3] | Potency [4] | Z-AUC [5] | Z-AUC [5, 8] | Z-AUC ([5]; measured here: PEO4 Z-AUC) | Potency ([6]; HiBiT) | activity change, negative = inhibition ([6]; Viability) | Potency [7] | Potency [5] | Potency ([6]; Viability)
1 | Cc1cc2cc(Oc3ccnc(Nc4cccc(CS(=O)(=O)NCCN(C)C)c4)n3)ccc2[nH]1 | 13.1 µM (active) | 8.33 µM (active) | 5.9 µM (active) | inactive | 0.517 (inactive) | 0.192 | 0.0861 | 22.2 µM (active) | -27.6% (inactive) | – | – | –
2 | COc1ccc(N2C(=O)N(c3c(C)cccc3Cl)Cc3cnc(Nc4ccc(C5CCN(C)CC5)cc4OC)nc32)nc1 | 14.7 µM (active) | 3.32 µM (active) | 3.72 µM (active) | inactive | -1.61 (inactive) | -1.1 | -0.332 | 14 µM (active) | – | inactive | – | –
3 | CN(C)C/C=C/C(=O)Nc1ccc(C(=O)N2CCC[C@@H](Nc3ncc(Cl)c(-c4c[nH]c5ccccc45)n3)C2)cc1 | 1.47 µM (active) | 0.166 µM (active) | – | inactive | -1.88 (inactive) | -2.59 | -2.1 | 1.11 µM (active) | 26.2% (inactive) | inactive | – | –
4 | CCC[C@H](NC(=O)/C(C#N)=C/c1cccc(Br)n1)c1ccccc1 | 4.15 µM (active) | 11.8 µM (active) | – | inactive | 0.211 (inactive) | 0.0929 | 0.0816 | 6.25 µM (active) | – | inactive | – | –
5 | Cc1cc(-n2c(=O)ccc3cnc4[nH]ccc4c32)ccc1F | 4.15 µM (active) | 18.6 µM (active) | – | inactive | -0.465 (inactive) | 0.0709 | 0.281 | 3.52 µM (active) | 5.99% (inactive) | inactive | – | –
6 | C=CC(=O)N1CC/C(=C\c2ccc(F)c([N+](=O)[O-])c2)C(=O)/C(=C/c2ccc(F)c([N+](=O)[O-])c2)C1 | 0.658 µM (active) | 0.0833 µM (active) | 0.059 µM (active) | inactive | – | -2.29 | -2.19 | 0.222 µM (active) | – | inactive | 0.219 µM (active) | –
7 | CN1CCN(c2ccc3nc(-c4cc(C(C)(C)C)c(OCCCC(=O)NCCCN=[N+]=[N-])c(C(C)(C)C)c4)[nH]c3c2)CC1 | 13.1 µM (active) | 7.42 µM (active) | 6.61 µM (active) | – | 0.842 (inactive) | 0.24 | 0.156 | – | – | – | – | 24.9 µM (active)
8 | COc1cccc2c1C(=O)c1c(O)c3c(c(O)c1C2=O)C[C@@](O)(/C(CO)=N/NC(=O)CCCCCN1C(=O)C=CC1=O)C[C@@H]3O[C@H]1C[C@H](N)[C@H](O)[C@H](C)O1 | 3.3 µM (active) | 0.209 µM (active) | 0.132 µM (active) | inactive | – | -1.6 | -1.55 | 2.79 µM (active) | -0.403% (inactive) | inactive | 1.1 µM (active) | –
9 | C=CCNc1c(O)cc2c(O)c1C[C@@H](C)C[C@H](OC)[C@H](O)[C@@H](C)/C=C(/C)[C@H](OC(N)=O)[C@@H](OC)/C=C\C=C(\C)C(=O)N2 | 0.0523 µM (active) | 1.66 µM (active) | 1.05 µM (active) | – | 0.465 (inactive) | 0.348 | 0.268 | 0.0443 µM (active) | – | inactive | – | –
10 | CC[C@@]1(O)C(=O)OCc2c1cc1n(c2=O)Cc2c-1nc1cc(F)c(C)c3c1c2[C@@H](N)CC3 | 0.165 µM (active) | 0.0033 µM (active) | 0.0026 µM (active) | – | – | -3.81 | -2.97 | 0.313 µM (active) | -10.9% (inactive) | 14.5 µM (active) | 0.0087 µM (active) | –
11 | CC(C)c1c(-c2ccccc2)nc2c(C#N)c[nH]n2c1=O | 5.23 µM (active) | inactive | inactive | inactive | 1.36 (inactive) | 0.594 | 0.731 | 3.94 µM (active) | -0.422% (inactive) | inactive | – | –
12 | C[C@H]1CNC(=O)c2cnn3ccc(nc23)N[C@H](C)c2cc(F)ccc2O1 | 1.17 µM (active) | 1.48 µM (active) | 1.18 µM (active) | inactive | – | -2.09 | -2.06 | 4.43 µM (active) | – | inactive | 1.55 µM (active) | –
13 | O=C(/C=C/c1ccc2ccc(C(F)(F)F)cc2n1)c1ccncc1 | 5.23 µM (active) | 2.35 µM (active) | 2.09 µM (active) | inactive | -0.632 (inactive) | -0.753 | -0.961 | 4.43 µM (active) | – | inactive | – | –
14 | CCc1c(-c2ccccc2C)nc2c(C#N)c[nH]n2c1=O | 829 nM (active) and 1.31 µM (active) | inactive | inactive | inactive | 1.17 (inactive) and -0.599 (inactive) | 1.23 and -0.433 | 1.49 and -0.54 | 1.4 µM (active) and 787 nM (active) | 16.2% (inactive) and -8.52% (inactive) | inactive | – | –
15 | COc1ccc(C(=O)N2CCN(c3ccc4c(c3)CCC(=O)N4)CC2)cc1OC | inactive | inactive | inactive | inactive | -0.238 (inactive) | 0.0272 | 0.0147 | – | – | inactive | – | –
16 | COC(=O)C1=C(C)NC(c2ncc(F)cc2F)=N[C@H]1c1ccc(F)cc1Cl | 20.8 µM (active) | 14.8 µM (active) | 13.2 µM (active) | inactive | 0.0263 (inactive) | 0.182 | 1.13 | – | – | inactive | – | –
17 | Cc1ccc(-c2ccc(C)cn2)nc1 | inactive | inactive | inactive | inactive | 1.52 (inactive) | 0.85 | 1.74 | – | – | inactive | – | –
18 | C=C1CCC2[C@](C)(CO)C(O)CC[C@]2(C)C1C/C=C1/C(=O)OCC1O (stereo partly drawn) | 13.1 µM (active) | 7.42 µM (active) | 7.42 µM (active) | – | 0.689 (inactive) | -0.31 | -0.312 | – | – | inactive | – | –
19 | CC(C)=CCC[C@](C)(O[C@@H]1O[C@H](CO[C@@H]2O[C@H](CO)[C@@H](O)[C@H](O)[C@H]2O)[C@@H](O)[C@H](O)[C@H]1O)[C@H]1CC[C@]2(C)[C@@H]1[C@H](O)C[C@@H]1[C@@]3(C)CC[C@H](O[C@@H]4O[C@H](CO)[C@@H](O)[C@H](O)[C@H]4O[C@@H]4O[C@H](CO)[C@@H](O)[C@H](O)[C@H]4O)C(C)(C)[C@@H]3CC[C@]12C | inactive | inactive | inactive | inactive | 1.47 (inactive) | 1.48 | 1.64 | – | – | inactive | – | –
20 | O=C(O)c1ccc(O)c2ncccc12 | inactive | 20.9 µM (active) | – | inactive | 1.08 (inactive) | 0.983 | 1.08 | – | – | inactive | – | –
21 | Cc1c(-c2cnccn2)ssc1=S | inactive | 16.6 µM (active) | 13.2 µM (active) | – | -0.037 (inactive) | 0.595 | 0.421 | – | – | inactive | – | –
22 | C[C@@H]1CC(=O)Nc2cccc(-c3cnn(C(C)(C)C)c3)c2N1 | inactive | 6.61 µM (active) | 5.9 µM (active) | inactive | -0.505 (inactive) | -0.577 | -0.924 | – | – | inactive | – | –
23 | O=C(/C=C/c1cccnc1)NCCCCC1CCN(C(=O)c2ccccc2)CC1 | inactive | 0.0019 µM (active) | 0.0047 µM (active) | inactive | – | -2.84 | -2.61 | – | – | inactive | 0.0436 µM (active) | –
24 | COc1ccc(-n2cnc3cc(C(=O)N4CCCCC4)ccc32)cc1 | inactive | inactive | inactive | inactive | 0.871 (inactive) | 0.696 | 0.92 | – | – | inactive | – | –
25 | NC1=N[C@@]2(c3cc(NC(=O)c4ccc(F)cn4)ccc3F)COC[C@H]2CS1 | inactive | inactive | inactive | inactive | 1.41 (inactive) | 0.672 | 0.598 | – | – | inactive | – | –
26 | Cc1c(CN2CCN(C(=O)[C@H](C)O)CC2)sc2c(N3CCOCC3)nc(-c3cnc(N)nc3)nc12 | 0.262 µM (active) | 0.0417 µM (active) | 0.0742 µM (active) | inactive | 0.0318 (inactive) | 0.386 | 0.839 | – | – | inactive | – | –
